Screens from PubChem BioAssay.
Bead autofluor – flagged as autofluorescent in microsphere protease counterscreen | 3.1% of 360,000 active | fluorescence intensity (no concentration beside the values) | compound autofluorescence counterscreen, microsphere flow cytometry; hits give high values | AID 624483; in the data active = fluorescence intensity above about 16000; inconclusive = no clear call, values can overlap the other calls
Anthrax LF inh2 – Bacillus anthracis LF protease inhibitors, primary screen, biochemical, multiplex microsphere, MLPCN library; multiplex microsphere protease cleavage assay; Lethal factor (Bacillus anthracis), P15917; inhibition, % at 10 µM; AID 588501, 2011; 0.12% of 360,000 active; also: plate controls were buffer without enzyme for full effect and enzyme alone for no effect
BoNT-A LC inh2 – BoNT/A light chain protease inhibitors, primary screen, biochemical, flow cytometry, MLPCN library | Botulinum neurotoxin type A light chain protease (Clostridium botulinum A str. ATCC 3502) | multiplex microsphere protease substrate cleavage | inhibition, % at 10 µM | 0.17% of 360,000 active | AID 588499, 2011; also: plate controls were buffer without enzyme for full effect and enzyme alone for no effect
BoNT-F LC inh – BoNT/F light chain protease inhibitors, primary screen, biochemical, flow cytometry, MLPCN library; AID 588497, 2011; Botulinum neurotoxin type F light chain protease (Clostridium botulinum); 0.22% of 360,000 active; Multiplex microsphere protease cleavage assay; inhibition, % at 10 µM; in the data active = inhibition above about 35%, passing the limit was not always enough; inconclusive = no clear call, values can overlap the other calls; also: plate controls were buffer without enzyme for full effect and enzyme alone for no effect
SSB-PriA inh – inhibitors of Klebsiella pneumoniae PriA binding to SSB C-terminal tail, primary screen, biochemical, AlphaScreen | AlphaScreen SSBct-PriA binding, biotinylated peptide | 0.6% of 430,000 active | AID 1272365, 2023 | PriA–SSB C-terminal tail interaction (Klebsiella pneumoniae) | inhibition, % at 33 µM; in the data active = inhibition mostly above about 37%, no sharp cut-off; inactive = mostly below about 20%;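 also: plate controls were negative control peptide for no effect and reference peptide for full effect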
Starred values were filed as active, the others as inactive; ? = inconclusive; . = no result given. Compounds with a hit are over-represented: about 3.1% of the library has one in this group of screens. Rule as the data show it, unless noted: active = inhibition above about 30%; inconclusive = no clear call, values can overlap the other calls; inactive = below that.

SMILES	Bead autofluor	Anthrax LF inh2	BoNT-A LC inh2	BoNT-F LC inh	SSB-PriA inh
CCn1c(SCC(=O)Nc2cccc(OC)c2)nnc1-c1ccc(Cl)cc1	21821*	3	?	3	-11
CC(C)(C)NC(=O)NCC1CCN(c2nc3ccccc3s2)CC1	.	.	.	.	-10
O=C(NCc1ccncc1)C(=O)Nc1cccc(N2CCCC2=O)c1	.	.	.	.	-2
O=C(NCC[C@H](O)c1ccco1)C(=O)NCC(F)(F)F	.	.	.	.	5
COc1ccc(-c2ccc(-c3nnc(Cc4ccc(OC)c(OC)c4)o3)cc2)cc1	22185*	-5	1	4	-9
CC(C)C(=O)N1CCN(c2ccc([N+](=O)[O-])c(NC(C)c3ccccc3)c2)CC1 (stereo unspecified)	8098	-8	-1	-16	49*
Oc1ccc2ccccc2c1C=Nn1cnnc1	.	.	.	.	-16
CCCOc1cccc(-c2cc(C(=O)NNC(=S)NCC)c3ccccc3n2)c1	24056*	-3	-3	-4	15
CCc1ccc(OCC(=O)Nc2ccc3c(c2)COC3=O)cc1	4020	3	2	7	-13
COc1ccc(NC(=O)CSc2nc3ccccc3c(=O)n2CCNC(C)=O)cc1	12758	-14	-6	-16	-5
O=C(NCCC(O)c1ccc2c(c1)OCO2)c1c(F)cccc1Cl (stereo unspecified)	.	.	.	.	7
CCc1ccc(/C=N\NC(=O)c2cc(-c3ccco3)[nH]n2)cc1	.	.	.	.	-6
O=S(Cc1ccccc1)CC(O)(c1ccccc1)c1ccccc1 (stereo unspecified)	21390*	-2	-2	-4	-3
c1ccc(-c2nc(-n3ccnc3)nc(-n3ccnc3)n2)cc1	5287	-13	0	-3	-3
CC1CN(c2ncnc3c2cnn3CCNC(=O)C(C)(C)C)CC(C)O1 (stereo unspecified)	.	.	.	.	-8
CCn1nc(C)c(NC(=O)c2cc(Br)ccc2Cl)c1C	19900*	-5	0	-1	-5
CN(C)C(=O)CSc1nnc(C23CC4CC(CC(C4)C2)C3)o1	22684*	-12	?	-1	-14
COc1ccc(CC(=O)NCc2ccsc2)cc1	.	.	.	.	-3
O=C(CCCc1nc(-c2ccccc2)no1)NCc1cccnc1	24495*	0	?	-8	-14
COc1ccc2c(C)cc(SCc3c(C)noc3C)nc2c1	22377*	-2	4	2	-35
O=C(O)COc1ccc(NC(=O)c2ccc3c(c2)C(=O)N(C2CCCCC2)C3=O)cc1	5361	0	2	-2	-5
CC1=C(C(=O)OC2CCCC2)C(c2ccc(C)o2)C2=C(CC(c3cccs3)CC2=O)N1 (stereo unspecified)	22029*	-5	-1	-3	-11
COc1cc(C=NNC(=O)CC2(C)OCCO2)cc(Br)c1O	.	.	.	.	-13
COc1ccc2nc(Nc3nc(CSc4ccc(C)cc4)cc(=O)[nH]3)nc(C)c2c1	3772	-9	0	1	-12
Cc1cc2cc(CN3C(=O)c4ccccc4C3=O)ccc2n1C	2185	13	88*	-57	-4
SMILES	Bead autofluor	Anthrax LF inh2	BoNT-A LC inh2	BoNT-F LC inh	SSB-PriA inh
CC(=O)N(C)c1ccc(NC(=O)c2ccccc2C(=O)O)cc1	21123*	-1	?	3	-3
Cc1ccc(C)c(CC(=O)Nc2nnc(-c3ccno3)o2)c1	.	.	.	.	56*
COc1ccc(-c2noc(CSc3nc4ccccc4c(=O)n3-c3ccccc3)n2)cc1	21618*	-2	-4	-3	-2
COCCNC(=O)Cc1ccc(NC(=O)c2cc(Cl)ccc2OC)cc1	.	.	.	.	-10
Cc1ccc(C(=O)O)cc1-c1ccc(/C=C2/NC(=O)N(c3ccccc3)C2=O)o1	23411*	2	0	0	-11
COc1cccc(NC(=O)C(NCCC(C)C)c2ccccc2)c1 (stereo unspecified)	9704	-6	-1	-18	-7
CC(=O)N1CCCc2cc(S(=O)(=O)NC(C(=O)NC(C)c3ccccc3)C(C)C)ccc21 (stereo unspecified)	16474*	1	-1	-1	-12
Nc1nnc(SCC(=O)NC23CC4CC(CC(C4)C2)C3)s1	21047*	-4	-1	-1	-12
Cc1cccc(OCc2ccccc2)n1	3658	-3	0	11	-3
CCCCN(CCCC)S(=O)(=O)c1ccc(NS(=O)(=O)c2ccc(NC(C)=O)cc2)cc1	21196*	1	?	-3	-2
CC1CN(Cc2ccc(C(=O)Nc3nc(-c4ccccn4)cs3)cc2)CC(C)O1 (stereo unspecified)	.	.	.	.	114*
COCCN1CCC(NC(=O)c2snnc2C)CC1	.	.	.	.	-10
CC(C)(C)NC(=O)C(c1ccccc1)N(C(=O)c1ccco1)C1CC1 (stereo unspecified)	21553*	-5	?	2	-3
O=C(Nc1ccnc(-c2cccnc2)n1)c1cccc(Cl)c1Cl	22659*	-5	-1	-1	-18
COc1cccc(C2=Nn3c(Cc4ccc(Cl)cc4)nnc3SC2)c1	.	.	.	.	1
Cc1c(NC(=O)CC(c2ccccc2)c2ccccc2)cccc1-c1nc2cccnc2s1	.	.	.	.	-10
Cc1ccccc1-c1noc(CS(=O)(=O)c2ccc(Cl)s2)n1	.	.	.	.	-13
COc1cccc(C(=O)C2CN(C)CC2c2ccc(Cl)cc2)c1 (stereo unspecified)	5452	-3	-1	-4	10
CCOC(=O)C1CCN(Cc2cnc(Oc3ccc(OC)cc3)s2)CC1	24024*	-2	-4	-5	-15
COC(=O)c1ccc(NC(=O)c2ccccc2N(C)S(C)(=O)=O)cc1	4104	-14	0	4	-8
COc1ccc(N=C(C)N(C)CCNS(=O)(=O)c2ccc(Cl)cc2)cc1	.	.	.	.	-11
CCc1ccc2[nH]c(=O)c(C(c3nnnn3CCOC)N3CCN(c4ccccc4)CC3)cc2c1 (stereo unspecified)	3730	0	2	16	-6
COC(=O)c1sc(S(=O)(=O)Nc2cccc(C(F)(F)F)c2)c(C(=O)OC)c1C	.	.	.	.	6
Cc1ccc(C(=O)Nc2ccccc2N2CCCCC2)cc1	3964	0	-2	?	-10
COc1ccccc1NC(=O)NCCn1nc(C(F)(F)F)c2c1CCCC2	.	.	.	.	0
O=C(CSc1ncnc2nc[nH]c12)c1ccc2ccccc2c1	2541	-3	0	-4	-4
CCOC(=O)C1CCCN(C(=O)c2ccc3c(=O)n(CCOC)c(=S)[nH]c3c2)C1 (stereo unspecified)	20489*	-1	1	1	-21
Cn1nc(-c2ccccc2)c(C(O)c2ccc(Cl)cc2)c1Cl (stereo unspecified)	24423*	-1	-1	-2	-6
O=[N+]([O-])c1ccccc1N1CCN(c2ccc([N+](=O)[O-])c3cccnc23)CC1	.	.	.	.	75*
NC(=O)CSc1nnc(Cn2c(=O)sc3ccccc32)n1-c1cccc(Cl)c1	16396*	-2	0	1	-8
